{"source": "PubChem BioAssay (NCATS)", "note": "Inconclusive results are not listed. The source made the active and inactive calls. Calls come from the whole dose curve; as a rule, active = well fitted inhibition curve with a large enough effect in the signal ratio, with a control signal flat (not every such curve was filed as active); inconclusive = small, poorly fitted or top-dose-only effect, or effect the other way, or a change in a side signal; inactive = no such curve, though single readings can be large or run the other way; the % refers to the signal ratio.", "data": [{"target": "Peroxisome proliferator-activated receptor delta (Homo sapiens) (UniProt Q03181)", "sequence (Q03181 whole entry, looked up)": "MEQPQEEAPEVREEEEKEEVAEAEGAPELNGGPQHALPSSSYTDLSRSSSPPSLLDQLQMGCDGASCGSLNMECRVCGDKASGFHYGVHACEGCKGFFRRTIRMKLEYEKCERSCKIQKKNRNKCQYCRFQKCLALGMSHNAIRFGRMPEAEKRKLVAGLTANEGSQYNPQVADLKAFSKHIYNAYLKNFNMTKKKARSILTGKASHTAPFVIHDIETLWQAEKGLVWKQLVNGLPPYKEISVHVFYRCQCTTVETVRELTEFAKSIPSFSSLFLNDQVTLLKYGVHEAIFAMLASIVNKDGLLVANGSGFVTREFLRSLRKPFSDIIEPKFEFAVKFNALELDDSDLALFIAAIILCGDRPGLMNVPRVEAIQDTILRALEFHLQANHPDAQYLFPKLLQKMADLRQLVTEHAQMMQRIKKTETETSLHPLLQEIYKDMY", "assay": "qHTS assay for small molecule antagonists of peroxisome proliferator-activated receptor delta signaling (AID 588535)", "details": "HEK293T PPARd-UAS-bla, beta-lactamase FRET ratio, 18 h; series mostly up to 76.7 µM; activity change, negative = inhibition: at the top concentration", "from_the_text": "NIH Chemical Genomics Center [NCGC] U.S. Environmental Protection Agency [EPA] National Institutes of Environmental Health Sciences [NIEHS] National Toxicology Program [NTP] NCGC Assay Overview The Peroxisome proliferator-activated receptors (PPARs) are lipid-activated transcription factors of the nuclear receptor superfamily with three distinct subtypes namely PPAR alpha, PPAR delta (also called PPAR beta) and PPAR gamma. All these subtypes heterodimerizes with Retinoid X receptor (RXR) and have different physiological functions. […] This role of PPAR delta implicates the potential use of its ligands in the treatment of metabolic disorders.\nNCGC Assay Protocol Summary Using a beta-lactamase reporter-gene under control Peroxisome Proliferator-Activated Receptor delta (PPAR-delta) response element, a cell-based assay [GeneBLAzer (PPAR-delta-UAS-bla assay developed by Invitrogen] was used to measure PPAR-delta ligands signaling. GeneBLAzer PPAR-delta-UAS-bla HEK293T cells were used with assay medium containing 2% charcoal/dextran FBS. The assay was performed in clear bottom black Greiner 1536-well plates. Library compounds were measured for their ability to inhibit the reporter gene activity. Compounds were screened in a titration series in 1536-well format. The fluorescence intensity (405 nm excitation, 460/530 nm emission) was measured using an EnVision plate reader. […] Concentration-response titration points for each compound were fitted to the Hill equation yielding concentrations of half-maximal inhibition (IC50) and maximal response (efficacy) values. qHTS protocol for PPAR-delta beta-lactamase assay in antagonist mode [Step] [Parameter] [Value] [Description] 1. Reagent; 5 uL; 4000 cells/well 2. Incubation; 37 C for 5 hrs 3. Compounds; 23 nL; 0.59 nM to 92 uM 4. […] Incubation; 37 C for 18 hrs 7. Detection reagent; 1 uL of CCF4-dye 8. Incubation; RT for 2 hrs 9. Detection; Fluorescence; Envision plate reader", "values": [{"compound": "CC(=O)OC/C=C(C)/C=C/C=C(C)/C=C/C1=C(C)CCCC1(C)C", "activity change, negative = inhibition": "-14.8% (inactive)"}, {"compound": "CCCCCCCCCCCCCCCC[n+]1ccccc1", "activity change, negative = inhibition": "0.739% (inactive)"}, {"compound": "O=C(Oc1ccccc1)c1cccc(C(=O)Oc2ccccc2)c1", "activity change, negative = inhibition": "-0.782% (inactive)"}, {"compound": "CCCC(=O)c1cc(O)c(O)cc1O", "activity change, negative = inhibition": "-6.47% (inactive)"}, {"compound": "Cc1ncc(CO)c(CO)c1O", "activity change, negative = inhibition": "1.25% (inactive)"}, {"compound": "CCCCC(CC)COC(=O)c1ccccc1C(=O)O", "note": "(configuration not stated)", "activity change, negative = inhibition": "8.42% (inactive)"}, {"compound": "CCCCCCCCCCCC[N+](C)(C)Cc1ccccc1", "activity change, negative = inhibition": "15.4% (inactive)"}, {"compound": "CC(C)(C)c1ccc(O)c(O)c1", "outcome": "inactive"}, {"compound": "Cc1ccc(O)cc1", "activity change, negative = inhibition": "-26.3% (inactive)"}, {"compound": "COC(=O)c1c(Cl)c(Cl)c(C(=O)OC)c(Cl)c1Cl", "activity change, negative = inhibition": "14.9% (inactive)"}, {"compound": "COc1cc(C=O)ccc1O", "outcome": "inactive"}, {"compound": "CC(C)C(C)(C)C(C)(C)C(C)(C)S", "outcome": "inactive"}, {"compound": "Cc1cc(C(C)(C)C)c(O)c(C(C)(C)C)c1", "activity change, negative = inhibition": "18.6% (inactive)"}, {"compound": "O=C(c1ccccc1)c1ccccc1", "outcome": "inactive"}, {"compound": "CC(C)(c1ccc(O)cc1)c1ccc(O)cc1", "activity change, negative = inhibition": "-14% (inactive)"}, {"compound": "CN1C(=O)c2ccccc2C1=O", "activity change, negative = inhibition": "-17% (inactive)"}, {"compound": "Oc1ccccc1", "outcome": "inactive"}]}]}
